This is an account of results in PubChem BioAssay (NCI).

About 83,000 compounds went through this panel and 20% of them were active in at least one assay; those are over-represented in the sample as a whole.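 Percent growth is the endpoint: 0 to 100 indicates growth inhibition (40 means 60% inhibition), 0 means no net growth, and negative values indicate cell death.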 Values without a mark were called inactive. Active and inactive are the calls of the source. How the source made its calls: active means growth percent below 10; inactive means the rest.

The subject of one assay is IGROV1 ovarian. The assay can be described thus: NCI-60 one-dose screen, 48 h (100 = growth as untreated, 0 = no growth, -100 = all killed). The settings on record: 1 µM.
As to `CC/C(=C(/c1ccc(O)cc1)c1ccc(OCCN(C)C(=O)CCOCCNC(=O)Cc2ccc3c(c2)CN([C@@H]2CCC(=O)NC2=O)C3=O)cc1)c1ccccc1`, the growth is 57.5%. As to `CC/C(=C(/c1ccc(O)cc1)c1ccc(OCCN(C)C(=O)COCCOCCNC(=O)Cc2ccc3c(c2)CN([C@@H]2CCC(=O)NC2=O)C3=O)cc1)c1ccccc1`, the growth was 50%. As for `CC/C(=C(\c1ccc(O)cc1)c1ccc(OCCNC)cc1)c1ccccc1`, the growth was 101%. Regarding `CC/C(=C(\c1ccc(O)cc1)c1ccc(OCCN(C)C(=O)CCOCCNC(=O)c2ccc3c(c2)CN([C@@H]2CCC(=O)NC2=O)C3=O)cc1)c1ccccc1`, the growth is 70.4%.

Still in this assay, the particulars now being: 10 µM.
In the case of `CC/C(=C(/c1ccc(O)cc1)c1ccc(OCCN(C)C(=O)CCOCCNC(=O)Cc2ccc3c(c2)CN([C@@H]2CCC(=O)NC2=O)C3=O)cc1)c1ccccc1`, the growth was 30.4%. Consider `CC/C(=C(/c1ccc(O)cc1)c1ccc(OCCN(C)C(=O)COCCOCCNC(=O)Cc2ccc3c(c2)CN([C@@H]2CCC(=O)NC2=O)C3=O)cc1)c1ccccc1`, for which the growth was 17.8%. On the same count and under the same terms, in the case of `CC/C(=C(\c1ccc(O)cc1)c1ccc(OCCNC)cc1)c1ccccc1` it was 96.9%; in that of `CC/C(=C(\c1ccc(O)cc1)c1ccc(OCCN(C)C(=O)CCOCCNC(=O)c2ccc3c(c2)CN([C@@H]2CCC(=O)NC2=O)C3=O)cc1)c1ccccc1`, 53.6%.

The same assay, now with this note: 10 µM unless noted.
On to `O=C(Nc1ccc(S(=O)(=O)N2CCCCC2)cc1)C(Cl)Cl`, for which the growth is 135%.

As to `O=C(c1ccc(Cl)cc1)C1[C@H](c2ccccc2Cl)[C@@H](c2ccccc2)NC12C(=O)Nc1ccccc12` (some centres undefined), the growth was -2.25% (active).

Regarding `O=C(c1ccc(O)cc1)C1[C@H](c2ccc(Cl)cc2)[C@@H](c2ccccc2)NC12C(=O)Nc1ccccc12` (some centres undefined), the growth was 3.49% (active). As for `Cc1ccc2nc(SCc3ccccc3F)n(-c3ccccc3)c(=O)c2c1`, the growth is 105%.

Turning to `CCCCNc1ccc2c3c(cccc13)C(=O)N(NCC(O)COc1ccc3c(C)cc(=O)oc3c1)C2=O` (centres undefined), the growth was 78.9%.

As for `c1n[nH]cc1-c1nc2ccc3[nH]ncc3c2c2c1CC1(CC2)COC1`, the growth was 55.4%. `CCN1CCN(Cc2ccc(C(=O)Nc3cccc(Nc4ccc5c(OC)cccc5n4)c3)cc2C(F)(F)F)CC1`: the growth is -83.6% (active).

For `O=C(NN1C(=O)/C(=C/C=C/c2ccc([N+](=O)[O-])o2)SC1=S)c1ccc([N+](=O)[O-])cc1`, the growth is -96.4% (active). Consider `C=CCn1c(O)c(N=Nc2nc(-c3cc4ccccc4oc3=O)cs2)c2ccccc21`, for which the growth is 23.9%. The same measure, in the same setting: then `CCCCCCCCCCCCCCCCCC(=O)Nc1ccc(OC)cc1`, with 103%; and `Cn1cc(-c2cc(N)n3nc(-c4c[nH]c5ccc(Cl)cc45)cc3n2)c2cc(Br)cnc21`, with -49.3% (active).

Regarding `COC(=O)c1ccc(-c2c(-c3ccccc3)c(F)c3oc(C(=O)OC)c(N)c3c2-c2ccccc2)cc1`, the growth was 102%.

`COc1ccc(-c2nc3ccccc3n2CC(=O)N=Nc2c(O)[nH]c3ccc(Br)cc23)cc1`: the growth is 60.3%. Regarding `O=C(N/N=C/c1c[nH]c2ccccc12)Nc1ccccc1Cl`, the growth was 19.9%. Take `COc1ccc(CCC2NCCc3c(Br)c4c(c(OC)c32)OCO4)cc1` (centres undefined): the growth was 1.92% (active). Turning to `CN(C)c1nc(NCCNS(=O)(=O)c2ccc(C(=O)/C=C/c3ccc(Cl)cc3)cc2)nc(N2CCOCC2)n1`, the growth is -71.2% (active).

`COc1ccccc1NC(=O)N/N=C/c1c[nH]c2ccccc12`: the growth was 38.7%. Still for that read-out and setting: in the case of `O=C1/C(=C/c2cnc(-c3ccccc3)s2)SC(=S)N1Cc1ccc2c(c1)OCO2` it was 64.2%.

As to `N#CC1=C(c2cccs2)Nc2c(c(-c3ccccc3)nn2-c2ccccc2)C12C(=O)Nc1ccccc12` (centres undefined), the growth was 50.7%. As to `COc1ccc2[nH]c(=O)cc(-n3ncc(C(=O)/C=C/c4cc(OC)c(OC)c(OC)c4)c3C)c2c1`, the growth was -0.815% (active). Take `C[C@H](NC(=O)c1ccc2c(-c3ccc(C(F)(F)F)cc3)cccc2c1)c1ccccn1`: the growth is 55.8%.

Consider `Cn1cc(Nc2ncnc(-c3ccc(N4CCCC4)c(C#N)c3)n2)cn1`, for which the growth was 51.7%. Regarding `CCCCCCCCc1cccc(CC(=O)Nc2ccc(C)cc2C(=O)O)c1`, the growth is 42.5% [25 µM]. Consider `O=C1CCC(N2C(=O)c3cccc(NCCCCCC(=O)N4CCN(c5ccc6nc7c(nc6c5C(F)(F)F)C(=O)c5ncccc5C7=O)CC4)c3C2=O)C(=O)N1` (centres undefined), for which the growth is -75.4% (active). Turning to `CN1C(=O)/C(=C\C(=O)c2cc3ccccc3oc2=O)c2ccccc21`, the growth was 82.3%. For `Cc1ccc2nc(NC(=O)Nc3cccc(Cl)c3)sc2c1`, the growth is 98.4%.

As to `O=C1Nc2ccccc2/C1=C\c1ccc(OCC(=O)c2ccc(Br)cc2)cc1`, the growth is 78.3%. For the molecule `COc1ccc2[nH]cc(-c3cc(N)n4nc(-c5c[nH]c6ccccc56)cc4n3)c2c1`, the growth was 16%. Still for that read-out and setting: in the case of `Cn1cc(-c2cc(N)n3nc(-c4c[nH]c5ccc(Cl)cc45)cc3n2)c2cccnc21` it was -77.7% (active). Take `Cc1ccc(-c2cc(C(=O)N=Nc3c(O)[nH]c4ccc(F)cc34)c3ccccc3n2)cc1`: the growth was 52.9%. On the same count and under the same terms, then `O=C(NN1C(=O)/C(=C/C=C/c2ccc([N+](=O)[O-])o2)SC1=S)c1ccncc1`, with -94.9% (active).
